# Assay results taken from PubChem BioAssay AID504834 (National Center for Advancing Translational Sciences (NCATS), 2011).
# Hit rate of the full screen: of about 320,000 compounds, about 22,000 (6.9%) were called active. Roughly 27% stayed inconclusive and do not appear here. The full list was thinned out, with actives kept by preference. Unmarked numbers belong to inactive results. Calls come from the whole dose curve; as a rule, active = well fitted inhibition curve with a large enough effect; inconclusive = small, poorly fitted or top-dose-only effect, or another doubt; inactive = no such curve, though single readings can be large or run the other way.
# Assay: Primary qHTS for delayed death inhibitors of the malarial parasite plastid, 96 hour incubation
# Details: P. falciparum luciferase reporter growth; series mostly up to 28.7 µM; activity change, negative = inhibition: at the top concentration
# In short: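 Luminescence readout: decreased luciferase signal marks inhibited growth of reporter-expressing P. falciparum in infected red cells (2% hematocrit, 0.05% parasitemia final), exposed to compound two generations (96 h, 37 C, 5% CO2).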
# % is set by controls: 0 for no effect and ±100 for the full control effect; potency is the fitted concentration of half-maximal effect.
Compound,"activity change, negative = inhibition",Potency
O=C(COC(=O)CCc1nc2ccccc2c(=O)[nH]1)Nc1ccc(N2CCOCC2)cc1,31.5%,
CN(C(=O)CSc1nnc(C2CC2)n1C)C1CCCc2ccccc21 (stereo unspecified),-43.7%,
CC(=O)C(C)n1cnc2scc(-c3ccc(C)cc3)c2c1=O (stereo unspecified),-25.2%,
CC1CCN(S(=O)(=O)c2ccc3c(ccn3CC(=O)O)c2)CC1,-20.2%,
COCCn1c(SC(C)C(=O)NC2CC2)nnc1-c1cccc(C)c1 (stereo unspecified),4.07%,
CC(=O)Nc1ccc(-c2csc(NC=C3C(=O)OC(C)(C)OC3=O)n2)cc1,48.3%,
CCCCn1c(N)c(N(CC)C(=O)c2ccc(N(C)S(=O)(=O)c3ccc(C)cc3)cc2)c(=O)[nH]c1=O,-16.1%,
CN(C)CCCNC(=S)N1CCN(c2nc(-c3ccccc3)cs2)CC1,0%,
CCOC(=O)CN1C(=O)C(=O)c2cc(C)ccc21,125%,
COC(=O)c1cc(NC(=O)c2nn(C)c(=O)c3ccccc23)cc(C(=O)OC)c1,59.9%,
FCOC(C(F)(F)F)C(F)(F)F,117%,
COc1ccc(Nc2ncnc3sc(C)cc23)cc1,34.4%,
COc1ccc(-c2cc(C(=O)N(C)Cc3ccccc3)c3ccccc3n2)cc1,-23.6%,
O=C(CSc1ccc(-c2cccs2)nn1)Nc1ccccc1F,,2.33 µM (active)
COc1cccc(N2CC(NS(=O)(=O)c3cccs3)CC2=O)c1 (stereo unspecified),8.83%,
CCOC(=O)c1c(CNCc2ccccc2F)c2sc(C)cc2n1C,-9.14%,
O=C(COc1ccc2c3c(c(=O)oc2c1)CCC3)NC1CCCCC1,0%,
Cc1ccc(NC(=O)CSc2nnc(COc3ccccc3C)o2)cc1,-34.1%,
O=C(Nc1nonc1-c1ccc(Cl)cc1)c1ccco1,5.85%,
Clc1ccc(C[n+]2cc(-c3ccccc3)n3c2CCC3)cc1,,0.586 µM (active)
CC(OC(=O)CNC(=O)c1ccco1)C(=O)Nc1ccc(Cl)cn1 (stereo unspecified),19.5%,
O=C(COC(=O)C1CC2CCCC(C1)C2=O)NC(=O)c1ccccc1 (stereo unspecified),11.2%,
COc1cccc(N(C(=O)c2snc(C(N)=O)c2N)C(C(=O)NCC2CCCO2)c2c[nH]c3ccccc23)c1 (stereo unspecified),-7.17%,
COc1ccccc1NC(=O)C1=C(C)NC2=C(C(=O)CCC2)C1c1ccc(C)o1 (stereo unspecified),17.3%,

Compound,"activity change, negative = inhibition",Potency
CC[C@H]1CN2CCc3cc(OC)c(OC)cc3[C@@H]2C[C@@H]1C[C@H]1NCCc2cc(OC)c(OC)cc21,,0.0738 µM (active)
O=C(O)CCC(=O)Nc1ccc(OCC2CCCO2)cc1 (stereo unspecified),0%,
Cc1ccc(NC(=O)C(CC(=O)O)C2CCCO2)c(C)c1 (stereo unspecified),8.69%,
Cc1ccc(C(NC(=O)N2CCCC2)C(Cl)(Cl)Cl)cc1F (stereo unspecified),,8.28 µM (active)
COc1ccc(-c2cc(C(=O)NCCCN3CCCC3=O)c3ccccc3n2)cc1OC,-15.3%,
Cc1cccc2cc3c(N)c(C(=O)N4CCCc5ccccc54)sc3nc12,,11.7 µM (active)
CCOc1ccc(CNC(=O)C2CCCN(c3nnc(C)c4c(C)n(-c5ccccc5)nc34)C2)cc1 (stereo unspecified),-5.12%,
COc1ccc([C@H]2CC(=O)C=C(c3ccc(C)cc3)C2)cc1,-34.7%,
CC(C)(C)c1ccccc1NC(=O)CN1C(=O)NC2(CCCC2)C1=O,18%,
CN(CCC1CCOCC1)Cc1cn[nH]c1-c1ccc(-c2ccccc2)cc1,,13.1 µM (active)
O=C(O)CN1CCN(C(c2ccccc2)c2ccccc2)CC1,-16%,
CCCCSc1nc2c(c(=O)n1CC)SC(C)C2 (stereo unspecified),-41.8%,
CCn1c(SCC(=O)Nc2ccc3c(c2)OCCO3)nc2c(c1=O)SC(C)C2 (stereo unspecified),6.59%,
COc1ccc(NC(=O)CN2C(=O)COc3ccc(S(=O)(=O)N4CCOCC4)cc32)cc1,-0.78%,
CCCCc1cc(=O)oc2c(C)c(OCC(=O)N3CCC(C(N)=O)CC3)ccc12,19.5%,
COc1cc(OC)c(N2CC(C(=O)Nc3cc(Cl)ccc3N3CCOCC3)CC2=O)cc1Cl (stereo unspecified),,11.7 µM (active)
C[C@H](NC(=O)C1CC(=O)N(c2ccc3c(c2)OCCO3)C1)C(=O)N1CCC(C(=O)O)CC1 (stereo partly specified),-9.53%,
CC(C)Cc1nc(Cl)c(C#N)c2c1CCC2,36.5%,
COc1ccccc1C(=O)Nc1ccc(OCC(=O)N2CCCCC2)cc1,-28.2%,
Cc1ccc2c(c1)C1CN(C)CCC1N2C(=O)Cn1nnc(-c2ccccc2F)n1 (stereo unspecified),27.2%,
CN(CCC1CCOCC1)C(=O)CC1C(=O)NCCN1Cc1cccc(F)c1 (stereo unspecified),81.9%,
CCCCCCC(O)(CCN1CCCCC1)c1ccccc1 (stereo unspecified),17.7%,
Cc1ccc2c(c1)C1CN(C)CCC1N2C(=S)Nc1ccc(Cl)cc1Cl (stereo unspecified),-2.18%,
COc1cc([N+](=O)[O-])ccc1NC(=O)COC(=O)CCOc1ccc(C)cc1,-0.415%,

Compound,"activity change, negative = inhibition",Potency
COc1ccc2[nH]c(C(=O)N3CCN(C)CC3)c(C)c2c1,38.2%,
COc1ccccc1NC(=O)C1=C(C)NC(=O)NC1c1ccc(C)s1 (stereo unspecified),,6.57 µM (active)
COc1cc(C(C)=O)ccc1OC(=O)CN1C(=O)c2ccccc2C1=O,13.4%,
CCN1C(=O)/C(=c2\s/c(=C3\Sc4ccccc4N3C)c(=O)n2C)N(C)C1=S,6.98%,
Cc1ccc(S(=O)(=O)N2CCC(C(=O)OCC(=O)N(C)c3ccccc3)CC2)cc1C,-10.6%,
CS(=O)(=O)c1ccc(-c2nnn(CC(=O)Nc3ccc4c(c3)OCCO4)n2)cc1,19.7%,
COC(=O)c1ccc(Nc2ncnc3sccc23)cc1,38%,
Oc1ccccc1CN1CCN(C(c2ccccc2)c2ccccc2)CC1,,0.828 µM (active)
CC(=O)c1c(C)n(-c2ccc(C)cc2)c2ccc(O)cc12,,7.38 µM (active)
N#Cc1ccc(S(=O)(=O)NCC(=O)OCC(=O)NCCc2ccccc2)cc1,0.639%,
CC(C)CNc1ncnc2c1cnn2Cc1ccc(Cl)cc1,,11.7 µM (active)
CC(=O)Nc1ccc(NC(=O)C2CCCN(S(=O)(=O)c3ccc(Cl)cc3)C2)cc1 (stereo unspecified),-29.5%,
Cc1nn(-c2ccccc2)c(C)c1/C=N/NC(=O)CSc1nc2ccccc2c(=O)n1-c1ccccc1,-19.8%,
Clc1ccc(C[n+]2cc(-c3ccc(Cl)cc3)n3c2CCC3)cc1,,0.37 µM (active)
Cc1cccc(-n2c(=O)c3c(C)c(C)sc3n(CC(N)=O)c2=O)c1,32.2%,
O=C(Nc1cccc(-n2cnnn2)c1)c1cccnc1,33.7%,
O=S1(=O)N=C(N(CCO)/N=C/c2ccccc2F)c2ccccc21,-11.7%,
COc1ccc(Cl)cc1-n1c(C)cc(C(=O)OCC(=O)N2CC(=O)Nc3ccccc32)c1C,,4.15 µM (active)
COc1ccccc1-c1c(C#N)c(N)nc2c1CCC2,14.8%,
FC(F)(F)C1CCCN(c2nsc3ccccc23)C1 (stereo unspecified),-53.7%,
Cc1ccccc1OCc1nnc(SCC(=O)N2c3ccccc3Sc3ccc(Cl)cc32)o1,,13.1 µM (active)
CC(C)(C)NC(=O)NC(=O)CN1CCC(Cc2ccccc2)CC1,-37.5%,
CCOC(=O)CSc1nc2ccc(C)cc2[nH]1,,13.1 µM (active)
